Experimental data taken from PubChem BioAssay (Tox21).
Where “and” joins values, the source holds several entries; their conditions need not be identical. Equal entries are not always repeated. Where a structure was tested more than once in an assay, its records may differ in their call. Calls of active or inactive are those of the source. Calls come from the whole dose curve.

experiment: qHTS assay to identify small molecule agonists of the estrogen related receptor (ERR) signaling pathway from Tox21 library (AID 1224849); settings: ERR reporter cell line, ONE-Glo luciferase, 18 h; at 19 µM (top of the series); note: nearly all actives have a fitted effect of over 15% in size
Source text: National Center for Advancing Translational Sciences [NCATS]
NIH Chemical Genomics Center [NCGC]
U.S. Environmental Protection Agency [EPA]
National Institutes of Environmental Health Sciences [NIEHS]
National Toxicology Program [NTP]
Estrogen related receptors (ERRs), the first orphan nuclear receptors discovered, play an important role in the control of cellular energy metabolism. ERRs are required for high-energy production in response to the environmental challenges. ERR-alpha was also identified as an adverse marker for breast cancer progression; ERR-alpha-positive tumors have a poor prognosis. To screen and to identify environmental compounds that perturb the ERR signaling pathways could provide valuable information for potential therapeutic or preventive measures in the treatment of metabolic disease. For identifying ERR agonists, ERR cell line (provided by NTP) has been used to screen Tox21 10K library.
The ERR cells were dispensed at 2,000 cells/5 ul/well in 1536-well white plates using a Multidrop dispenser. After the assay plates were incubated at a 37 C/5% CO2 incubator for 6 hours, 23 nL of compounds dissolved in DMSO, positive and negative controls or DMSO only was transferred to the assay plate by a pin tool. The plates were incubated at 37 C for 18 hours. 4 ul/well of One-Glo reagent was added into the assay plates using a Flying Reagent Dispenser. After 30-minute incubation at room temperature, the luminescence intensity in the plates was measured using a ViewLux plate reader.
% is set by controls: 0 for no effect and ±100 for the full control effect.

SMILES	activity change, positive = activation
CNC[C@H](O)c1ccc(O)c(O)c1	16.5% (inactive)

same assay, conditions: ERR reporter cell line, ONE-Glo luciferase, 18 h; at 42.5 µM (top of the series)

SMILES	activity change, positive = activation
CC(=O)O[C@]1(C(C)=O)CC[C@H]2[C@@H]3C=C(C)C4=CC(=O)CC[C@]4(C)[C@H]3CC[C@@]21C	-37.5% (inactive)
FC(F)(F)C(Cl)Br (stereo unspecified)	6.22% (inactive)
CC[C@]12CCCN3CCc4c(n(c5ccccc45)[C@@](O)(C(=O)OC)C1)[C@@H]32	7.75% (inactive)
O=C1OC2(c3ccccc31)c1cc(I)c(O)c(I)c1Oc1c2cc(I)c(O)c1I	-27.3% (inactive) and -18.3% (inactive) and -7.34% (inactive)
CC(=O)Oc1c(C)c(C)c2c(c1C)CC[C@@](C)(CCC[C@H](C)CCC[C@H](C)CCCC(C)C)O2	0% (inactive)
CN(C)CCCN1c2ccccc2Sc2ccc(Cl)cc21	-35.5% (inactive)
CC1(C)NC(=O)N(c2ccc([N+](=O)[O-])c(C(F)(F)F)c2)C1=O	-39.2% (inactive)
OC[C@@H](O)[C@@H](O[C@@H]1O[C@H](CO)[C@H](O)[C@H](O)[C@H]1O)[C@H](O)[C@@H](O)CO	4.37% (inactive)
CN(C)/N=N/c1nc[nH]c1C(N)=O	-23.2% (inactive)
C[C@]12C=CC(=O)C=C1CC[C@H]1[C@@H]3C[C@@H](O)[C@](O)(C(=O)CO)[C@@]3(C)C[C@H](O)[C@@]12F	2.12% (inactive)
CC(=O)[C@@]1(O)CC[C@H]2[C@@H]3C[C@H](C)C4=CC(=O)C=C[C@]4(C)[C@@]3(F)[C@@H](O)C[C@@]21C	-14.9% (inactive)
COc1ccc(C(=O)c2ccccc2O)c(O)c1	-1.96% (inactive)
CC(=O)[C@H]1CC[C@H]2[C@@H]3CC=C4C[C@@H](O)CC[C@]4(C)[C@H]3CC[C@]12C	-14.3% (inactive)

same assay, conditions: ERR reporter cell line, ONE-Glo luciferase, 18 h; at 92.4 µM (top of the series)

SMILES	activity change, positive = activation
CC(=O)O[C@]1(C(C)=O)CC[C@H]2[C@@H]3C=C(C)C4=CC(=O)CC[C@]4(C)[C@H]3CC[C@@]21C	-63.2% (inactive)
CCCCCCCCCCCCCO	0.0318% (inactive) and 3.04% (inactive)
O=C(O)c1cc(=O)[nH]c(=O)[nH]1	2.48% (inactive)
FC(F)(F)C(Cl)Br (stereo unspecified)	3.79% (inactive)
Oc1c(Cl)ccc(Cl)c1Cl	1.41% (inactive) and -6.03% (inactive)
CC[C@]12CCCN3CCc4c(n(c5ccccc45)[C@@](O)(C(=O)OC)C1)[C@@H]32	-6.91% (inactive)
O=C1OC2(c3ccccc31)c1cc(I)c(O)c(I)c1Oc1c2cc(I)c(O)c1I	-20.6% (inactive)
OCCNCCO	-2.22% (inactive) and 4.53% (inactive)
CC(=O)Oc1c(C)c(C)c2c(c1C)CC[C@@](C)(CCC[C@H](C)CCC[C@H](C)CCCC(C)C)O2	5.86% (inactive)
CN(C)CCCN1c2ccccc2Sc2ccc(Cl)cc21	-80.4% (inactive)
CC1(C)NC(=O)N(c2ccc([N+](=O)[O-])c(C(F)(F)F)c2)C1=O	-43.1% (inactive)
OC[C@@H](O)[C@@H](O[C@@H]1O[C@H](CO)[C@H](O)[C@H](O)[C@H]1O)[C@H](O)[C@@H](O)CO	5.88% (inactive)
CN(C)/N=N/c1nc[nH]c1C(N)=O	-35.6% (inactive)
c1ccc2cc3ccccc3cc2c1	6.4% (inactive) and 19.8% (active)
C[C@]12CC[C@@H]3c4ccc(O)cc4CC[C@H]3[C@@H]1CC[C@H]2O	-38.5% (inactive) and -39.7% (inactive)
C[C@]12CC[C@@H]3c4ccc(O)cc4CC[C@H]3[C@@H]1CC[C@@H]2O	-53.8% (inactive) and -42.2% (inactive)
O=C(O)c1ccc(O)cc1	9.49% (inactive)
C=CCOC(=O)C(=C)C	-1.6% (inactive) and 1.74% (inactive)
C[C@]12C=CC(=O)C=C1CC[C@H]1[C@@H]3C[C@@H](O)[C@](O)(C(=O)CO)[C@@]3(C)C[C@H](O)[C@@]12F	-0.443% (inactive)
ClC/C=C/CCl	-1.09% (inactive) and 0.131% (inactive)
IC(I)I	0.549% (inactive) and 0.511% (inactive)
Nc1ccc(O)c(N)c1	-9.18% (inactive) and -12% (inactive)
CC(=O)[C@@]1(O)CC[C@H]2[C@@H]3C[C@H](C)C4=CC(=O)C=C[C@]4(C)[C@@]3(F)[C@@H](O)C[C@@]21C	-31% (inactive)
COc1ccc(C(=O)c2ccccc2O)c(O)c1	-27.1% (inactive)
CC(=O)[C@H]1CC[C@H]2[C@@H]3CC=C4C[C@@H](O)CC[C@]4(C)[C@H]3CC[C@]12C	-23.4% (inactive)
NCCOCCO	-2.16% (inactive) and 1.44% (inactive)
CNC[C@H](O)c1ccc(O)c(O)c1	-7.74% (inactive)
